Assay results published in PubChem BioAssay (NCI).
The panel holds about 83,000 compounds, 20% with a hit somewhere; the sample as a whole holds those more often.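 48-hour exposure, single concentration, 96-well plates; percent growth endpoint where 0 means no net growth. Active: below 10.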 Values without a mark were called inactive. Active and inactive are the calls of the source.

These compounds were tested on HCT-116 colon (assay: NCI-60 one-dose screen, 48 h (100 = growth as untreated, 0 = no growth, -100 = all killed)). Conditions: 10 µM unless noted.
For `C#C[C@]1(O)CC[C@H]2[C@@H]3CC=C4c5sc(NCc6ccccc6)nc5CC[C@]4(C)[C@H]3CC[C@@]21C`, the growth was 12.5%. `Cn1cc(-c2cc3ncnc(Nc4ccc(NC(=O)Nc5cc(C(C)(C)C)on5)cc4)c3s2)cn1` was tested, and the growth was 12.7%. `CCc1cccc2c3c(sc12)C(c1ccc(F)cc1)C(C#N)=C(/N=C/c1ccc(Cl)cc1)O3` (stereo not given) gave a growth of 11.4%. `C1=CC(c2nn3c(-c4ccccc4)nnc3s2)=Cc2ccccc2O1` gave a growth of 41.1%. `Cc1ccc(-c2csc(N/N=C/c3cccs3)n2)cc1` gave a growth of 70%. For `C#C[C@]1(O)CC[C@H]2[C@@H]3CC=C4c5sc(Nc6ccc(C)cn6)nc5CC[C@]4(C)[C@H]3CC[C@@]21C`, the growth was 5.1% (active). In the case of `COC(=O)c1ccc(NC2=C(Cl)C(=O)c3nc(C)ccc3C2=O)cc1`, the growth is reported as 43.1%. Compound `CCCCCN1C(=O)/C(=c2\sc3n(c2=O)C2C(NN=3)N(CC)C(=O)N2CC)c2cccc(C)c21` (stereo not given) has a growth of 32.3%. `COc1ccc(/C(=N\N=C(N)N)c2ccc(Cl)cc2)cc1OC` gave a growth of 34.8%. With `CCCCCC[n+]1ccc(SCC(=O)n2ccc3ccccc32)c2ccccc21` the growth was 73.2%. For `NCCNC(=O)c1cccc(COc2ccccc2NC(=O)c2cc(Br)c(Br)[nH]2)c1`, the growth was 20.2%. Compound `CC1CCN(CC(=O)Nn2c(COc3ccccc3)nc3ccccc3c2=O)CC1` has a growth of 81.9%. For `CC(C)(C)Nc1nc2c(OCCc3ccccc3)cccn2c1-c1ccc([N+](=O)[O-])cc1`, the growth was 49.7%. Compound `CC(C)(C)OC(=O)NCc1ccc(CNc2c([N+](=O)[O-])cnc3ccccc23)cc1` has a growth of 37.7%. In the case of `NC(=O)n1c(=O)n(-c2cccc(C(F)(F)F)c2)c(=O)c2cc(-c3ccc(F)cc3F)ccc21`, the growth is reported as 2.24% (active). `CN1CCN(Cc2ccc(NC(=O)c3cncc(C#Cc4cnc5ccc(OCCCS(C)(=O)=O)nn45)c3)cc2C(F)(F)F)CC1` was tested, and the growth was 1.88% (active). Compound `COc1ccc(NC2=C(Br)C(=O)C(C)=C(C)C2=O)cc1OC` has a growth of 90.7%. `O=C1[C@@H]2Cc3c([nH]c4ccccc34)[C@H](c3ccc(Cl)cc3)N2C(=O)CN1C1CCN(Cc2ccccc2)CC1` gave a growth of 25.5%. `CCOc1cccc(/C(N)=N/C(N)=N/c2nc3ccccc3s2)c1` gave a growth of 72.3%. `O=C1CSC(c2cn(-c3ccccc3)nc2-c2ccc(Cl)cc2)N1c1ccccc1` (stereo not given) showed a growth of 95.4%. `CC(Nc1c(C#N)cnc2ccc(-c3cncc(-c4n[nH]c(=O)o4)c3)cc12)c1ccccc1` (stereo not given) was tested, and the growth was 0.0701% (active). Compound `CCCCN1C(=O)/C(=c2\sc3n(c2=O)C2C(NN=3)N(CC)C(=O)N2CC)c2cccc(C)c21` (stereo not given) has a growth of 24.8%. In the case of `Brc1cc(-c2cc(-c3ccc4c(c3)OC=CO4)[nH]n2)cs1`, the growth is reported as 84.1%. Compound `N#C/C(=C\c1cccc2c1OCO2)C(=O)Nc1sc2c(c1C#N)CCCC2` has a growth of 98.4%. `CN1CCN(Cc2ccc(NC(=O)c3cncc(C#Cc4cnc5ccc(O[C@@H]6CCOC6)nn45)c3)cc2C(F)(F)F)CC1` was tested, and the growth was -73.1% (active). `CCN(CC)CCOc1ccc(C(=C(C)c2ccc(OC)cc2)c2ccc(OCCN(CC)CC)cc2)cc1` was tested, and the growth was 0.525% (active). `O=c1nc(Nc2ccc([N+](=O)[O-])cc2O)sc2ccccc12` showed a growth of 20.2%. With `O=C(CCCCCCNC(=O)c1csc(Br)n1)NO` the growth was 3.29% (active). Work on `COC(=O)[C@@H](Cc1c[nH]c2ccccc12)NC(=O)CCCCOc1cc(O)c2c(=O)cc(-c3ccccc3)oc2c1` yielded a growth of 92.1%. Compound `Clc1cccc(/C=N/Nc2nc(N/N=C/c3cccc(Cl)c3)nc(N3CCCCC3)n2)c1` has a growth of 97.2%. `COC(=O)c1ccc(NC2=C(Cl)C(=O)C(C)=C(C)C2=O)cc1` was tested, and the growth was 32.4%. `O=C(CSc1nnc(-c2ccc(Cl)cc2)n1-c1ccccc1)Nc1ccccc1Cl` gave a growth of 12.1%. With `CN(C)CCNc1ccc2ncc(C#Cc3cncc(C(=O)Nc4ccc(CN5CCN(C)CC5)c(C(F)(F)F)c4)c3)n2n1` the growth was 5.01% (active). For `Cc1cc(=O)oc2cc(OCCCOc3ccc(/C=C/C(=O)Nc4ccc(Br)cc4)cc3)ccc12`, the growth was 85.4%. In the case of `CC(=O)OC[C@@]12Oc3c(cccc3-c3ccc(O)c4c3O[C@]3(COC(C)=O)C(=C4O)C(=O)C[C@H](C)[C@@H]3OC(C)=O)C(O)=C1C(=O)C[C@H](C)[C@@H]2OC(C)=O`, the growth is reported as 10.8%. For `COc1ccc(/C=N/NC(=O)CSc2nc(-c3cnccn3)cc(-c3cccs3)c2C#N)cc1OC`, the growth was 55.4%. `O=c1c2cc(-c3ccc(F)cc3F)ccc2n(O)c(=O)n1-c1cccc(C(F)(F)F)c1` was tested, and the growth was 1.93% (active). In the case of `C#C[C@]1(O)CC[C@H]2[C@@H]3CC=C4c5sc(Nc6ncccc6C)nc5CC[C@]4(C)[C@H]3CC[C@@]21C`, the growth is reported as 7.15% (active). `CCCCCc1ccc(S(=O)(=O)Nc2cc(-c3csc(N)n3)ccc2OC)cc1` showed a growth of 95.1%. `O=c1oc2ccc(-c3ccc(F)cc3F)cc2c(=O)n1-c1ccc(Br)cc1F` was tested, and the growth was 57.3%.
